# Assay results published in the supplement of paper PMC6953052.
# ± gives the standard deviation of the averaged measurements. Whole data set: some 1,700 compounds, median “fraction of GFP-LC3-positive cells (≥5 vesicles/cell)” near 0.43, cut for the highest 2% near 0.81. Many of the other results were omitted from the sample, so the highest values are more common in it than they were.
# Tested on: CbCln3 Δex7/8/Δex7/8 GFP-LC3 cerebellar neuronal cells
# Test: fraction of GFP-LC3-positive cells (≥5 vesicles/cell); higher = more autophagosome accumulation
# Summary of the method: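 Compound (~50 nL in DMSO) was pin-transferred in duplicate onto wild-type or mutant CbCln3 cerebellar cells stably expressing GFP-LC3, seeded at 2 × 10^3/well in 384-well plates, for 24 h at 33 °C. After fixation in 3.2% PFA, three fields per well were imaged at 10×. The value reported is the duplicate average of the fraction of cells meeting a vesicle-count threshold, with CellProfiler counting GFP-LC3 vesicles per cell and out-of-focus images excluded. Cells met the threshold at 5 or more vesicles.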
row,Structure (SMILES),fraction of GFP-LC3-positive cells
1,CCCCCCCCCCCCCCC[C@@H](O)[C@H](CO)NC(=O)CCCCCCC [C8 Dihydroceramide],0.428
2,CCCCCCCCCCCCCCC[C@@H](O)[C@H](CO)NC(=O)CCCCCCC,0.494
3,CN(CCc1ccc(Cl)c(Cl)c1)CC(O)COc1ccc(NS(C)(=O)=O)cc1 (stereo unspecified),0.503
4,CC(=N)NCc1cccc(CN)c1,0.371
5,Cc1c(N(C)CS(=O)(=O)[O-])c(=O)n(-c2ccccc2)n1C.[Na+] [Dipyrone],0.447
6,O=c1c(O)c(-c2ccc(O)cc2)oc2cc(O)cc(O)c12 [Kaempferol],0.294
7,O=C1CCc2c(ccc3ccccc23)O1 [Splitomycin],0.354
8,"O=C1C=CC(=O)c2c1ccc1c2ccc2ccccc21 [Chrysene-1,4-quinone]",0.883
9,N=C(N)NS(=O)(=O)c1ccc(N)cc1 [Sulfaguanidine],0.43
10,CN(C)CC/C=C1\c2ccccc2COc2ccccc21.Cl [Doxepin hydrochloride],0.567
11,CCCc1c(OCCCCc2nnn[nH]2)ccc(C(C)=O)c1O,0.398 ± 0.011
12,Cc1c(N)c(=O)n(-c2ccccc2)n1C [Ampyrone],0.49
13,CO[C@@H]1[C@H](N(C)C(=O)c2ccccc2)C[C@H]2O[C@]1(C)n1c3ccccc3c3c4c(c5c6ccccc6n2c5c31)C(=O)NC4,0.636
14,O=P(O)(O)C(O)c1ccc2ccccc2c1 (stereo unspecified),0.425
15,CN(C)CC/C=C1\c2ccccc2CSc2ccccc21.Cl [Dosulepin hydrochloride],0.637
16,CN(C)CCn1nnnc1SCC1=C(C(=O)O)N2C(=O)[C@@H](NC(=O)Cc3csc(N)n3)[C@H]2SC1.Cl [Cefotiam hydrochloride],0.488
17,"CCCCC/C=C\C[C@@H](O)/C=C/C=C/C=C/[C@@H](O)CCCC(=O)O [5(S),12(R)-DiHETE all trans]",0.354
18,Nc1cc(N2CCCCC2)nc(N)[n+]1OS(=O)(=O)[O-],0.38
19,CCCC(=O)Nc1ccc(OCC(O)CNC(C)C)c(C(C)=O)c1.Cl (stereo unspecified) [Acebutolol hydrochloride],0.518
20,CN(C(=O)CN(CCO)CC(=O)N(C)C(C)(C)Cc1ccccc1)C(C)(C)Cc1ccccc1 [Oxethazaine],0.384
21,CCCCC[C@H](O)/C=C/[C@H]1[C@H](O)CC(=O)[C@@H]1CCCCCCC(=O)O [Prostaglandin E1],0.349
22,CCCCC[C@H](O)/C=C/[C@H]1[C@H](O)CC(=O)[C@@H]1CCCCCCC(=O)O,0.346
23,O=c1[nH]c2cc(C(F)(F)F)ccc2n1-c1cc(C(F)(F)F)ccc1O,0.292
24,C[n+]1ccccc1/C=N/O.[Cl-] [Pralidoxime chloride],0.428
25,Clc1ccc(COC(Cn2ccnc2)c2ccc(Cl)cc2Cl)c(Cl)c1 (stereo unspecified) [Miconazole],0.337
26,CC1(C)S[C@@H]2[C@H](NC(=O)[C@H](N)c3ccccc3)C(=O)N2[C@H]1C(=O)OC1OC(=O)c2ccccc21.Cl (stereo partly specified) [Talampicillin hydrochloride],0.422

row,Structure (SMILES),fraction of GFP-LC3-positive cells
1,CN/C(=N/CCSCc1nc[nH]c1C)NC#N [Cimetidine],0.473
2,Cn1cnc([N+](=O)[O-])c1Sc1ncnc2[nH]cnc12 [Azathioprine],0.388
3,CCCCC/C=C\C/C=C\C/C=C\C/C=C\CCCC(=O)O[C@@H](CO)COCCCCCCCCCCCCCCCC,0.311
4,CCCCC/C=C\C/C=C\C/C=C\C/C=C\CCCC(=O)O[C@@H](CO)COCCCCCCCCCCCCCCCC [1-Hexadecyl-2-arachidonoyl-glycerol],0.517
5,CC(C)n1c(/C=C/[C@H](O)C[C@H](O)CC(=O)[O-])c(-c2ccc(F)cc2)c2ccccc21.[Na+] [Fluvastatin sodium salt],0.123
6,CC(CNC1CCCCC1)OC(=O)c1ccccc1.Cl (stereo unspecified) [Hexylcaine hydrochloride],0.411
7,O=C1NC(=O)C(c2ccccc2[N+](=O)[O-])=C1Nc1ccc(O)c(Cl)c1,0.364
8,CN[C@@H]1C(O[C@H]2O[C@H](CO)[C@@H](N)[C@H](O)[C@H]2O)O[C@H]2C[C@@H](N)[C@@H](O[C@H]3[C@H](O)[C@@H](O)[C@H](N)C[C@@H]3N)OC2[C@@H]1O (stereo partly specified) [Apramycin],0.274
9,CCCCCCCCCC(=O)N[C@@H](CCCN=C(N)N)C(=O)N[C@H](C(=O)N[C@@H](CCCCN)C(=O)N[C@@H](CCCN=C(N)N)C(=O)CCl)C(C)C,0.536
10,CCCCC/C=C\C/C=C\CC1OC1C/C=C\CCCC(=O)O (stereo unspecified),0.392
11,"CCCCC/C=C\C/C=C\CC1OC1C/C=C\CCCC(=O)O (stereo unspecified) [8,9-Epoxyeicosatrienoic acid]",0.41
12,CCCCCC/C=C/CCCCCCCCC(=O)O [10(Z)-Heptadecenoic acid],0.419
13,CCCC[C@@H](C=O)NC(=O)OC(C)(C)C,0.447
14,COc1c2occc2c(OC)c2c(=O)cc(C)oc12 [Khellin],0.508
15,Cl.c1cnc(N2CCN(Cc3ccc4c(c3)OCO4)CC2)nc1 [Piribedil hydrochloride],0.496
16,Clc1ccc(COC(Cn2ccnc2)c2ccc(Cl)cc2Cl)cc1.O=[N+]([O-])O (stereo unspecified) [Econazole nitrate],0.353
17,COC(=O)C1=C(C)NC(C)=C([N+](=O)[O-])C1c1ccccc1C(F)(F)F (stereo unspecified),0.449
18,CC(=O)N(CC(C)C(=O)O)c1c(I)cc(I)c(N)c1I (stereo unspecified) [Iocetamic acid],0.312
19,COc1cc(S(C)=O)ccc1-c1nc2ncccc2[nH]1 (stereo unspecified) [Sulmazole],0.364
20,CN(C)CCCN1c2ccccc2Sc2ccccc21.Cl [Promazine hydrochloride],0.434
21,C#C[C@]1(O)CC[C@H]2[C@@H]3CCC4=C(CCC(=O)C4)[C@H]3CC[C@@]21C [Norethynodrel],0.389
22,COc1ccc2cc([C@@H](C)C(=O)[O-])ccc2c1.[Na+] [(R) -Naproxen sodium salt],0.478
23,Cl.NC(CO)C(=O)NNCc1ccc(O)c(O)c1O (stereo unspecified) [Benserazide hydrochloride],0.411
24,"CC(C)(C)c1cc(O)c(C(C)(C)C)cc1O [2,5-ditertbutylhydroquinone]",0.696
25,COc1cc2nc(N(C)CCCNC(=O)C3CCCO3)nc(N)c2cc1OC.Cl (stereo unspecified) [Alfuzosin hydrochloride],0.474
